Laboratory results: ChEMBL document CHEMBL1157539, “Thousands of chemical starting points for antimalarial lead identification” (Nature, 2010)

Assays:
Format in all cases: functional
Plasmodium falciparum [1] = test: GSK_TCMDC: Inhibition of Plasmodium falciparum 3D7 in whole red blood cells, using parasite LDH activity as an index of growth. Test compounds present at 2uM
Plasmodium falciparum [2] = test: GSK_TCMDC: Inhibition of Plasmodium falciparum Dd2 in whole red blood cells, using parasite LDH activity as an index of growth. Test compounds present at 2uM
HepG2 = test: GSK_TCMDC: Percent inhibition of human HepG2 cell line. Test compounds present at 10uM.

Structure (SMILES)	Inhibition (Plasmodium falciparum [1]) [%]	Inhibition (Plasmodium falciparum [2]) [%]	Inhibition (HepG2) [%]
O=C(/C=C/c1ccc(Cl)c(Cl)c1)NC1CCC(CN2CCC(Cc3cc4ccccc4[nH]3)CC2)CC1 (stereo unspecified)	100	74	99
CCCC(C)Nc1nc(C)cc(N[C@@H](CC(C)C)C(=O)NCc2cccc(F)c2)n1.O=C(O)C(F)(F)F (stereo partly specified)	96	63	1
Cc1cccc(CNc2ncc(C)c(NCCC(=O)Nc3ccccc3)n2)c1.O=C(O)C(F)(F)F	81	10	18
COc1cc(NC(=O)c2cccc([N+](=O)[O-])c2)cc(S(=O)(=O)c2ccc(Cl)cc2)c1	88	23	0
COC(=O)Cc1ccc(N)c2ccccc12.Cl	98	0	2
CCNc1cc(C(=O)N[C@@H](Cc2cc(F)cc(F)c2)[C@H](O)CNCc2cccc(C(F)(F)F)c2)cc(N2CCCCS2(=O)=O)c1.Cl	99	80	1
Cc1ccc(O)cc1Nc1c(C(N)=O)cnc2ccc(-c3cncs3)cc12	100	99	21
CS(=O)(=O)CCNCc1ccc(-c2ccc3c(Nc4ccc(F)cc4Cl)ccnc3c2)o1	100	98	29
COc1ccc2nccc([C@@H](O)CN3CCC(NCCNc4ccccn4)CC3)c2c1.O=C(O)C(=O)O	100	14	18
CC(C)n1c(C2CCN(CC3CCN(C(=O)/C=C/c4ccc(Cl)c(Cl)c4)CC3)CC2)nc2ccccc21	94	7	36
COc1ccc(C=NN=c2cc(C)[nH]c3ccc(C)cc23)c2ccccc12.Cl	94	55	28
O=C(Cc1ccccc1)NC1CCN(c2ccnc3cc(Cl)ccc23)C1.O=C(O)C(F)(F)F (stereo unspecified)	100	78	6
CN1CCN(CC(=O)Nc2ccc(-c3csc(-c4nc5ccccc5[nH]4)c3)cc2)CC1	99	46	6
Cc1cc(-c2cc(-c3ccc(OCCN(C)C)cc3)[nH]c2-c2ccc3c(c2)CCC3=NO)ccn1	100	92	0
Cc1ccc(CN2CCN(Cc3cccc(NC(=O)c4cccs4)c3)CC2)cc1C.O=C(O)C(F)(F)F	96	68	41
COc1cc(OC)cc(-c2nn(-c3ccc([N+](=O)[O-])cc3Cl)c(=S)n2CC2CCCO2)c1 (stereo unspecified)	98	98	5
C[C@H](Cc1ccc(OCCCOc2ccc(C[C@@H](C)NC[C@H](O)c3cccc(Cl)c3)cc2)cc1)NC[C@H](O)c1cccc(Cl)c1.Cl	99	92	99
Cl.O=C(NC1CCC(CCN2Cc3cccc(F)c3C2)CC1)c1cccc(-c2cccnc2)c1 (stereo unspecified)	98	82	16
O=C(Nc1cccc(C(F)(F)F)c1)N1CCOC(CCN2CCC(c3ccccc3)CC2)(c2ccc(Cl)c(Cl)c2)C1 (stereo unspecified)	87	69	15
CCn1c(CN2CCC(C)CC2)nc2cc(NC(=O)c3cccs3)ccc21	91	95	40
O=C(Nc1cccc(CN2CCN(Cc3cccc(O)c3)CC2)c1)c1cc2ccccc2s1.O=C(O)C(F)(F)F	86	54	13
COc1cc(C(=O)N2CCOC(CCN3CCC(c4ccc(Cl)cc4)CC3)(c3ccc(Cl)c(Cl)c3)C2)cc(OC)c1OC (stereo unspecified)	91	80	44
COc1ccc(CCN(C)CCOc2ccc(NC(=O)COc3ccc4sc5ccccc5c(=O)c4c3)cc2)cc1OC	100	91	99
O=C(Nc1cccc(CN2CCCN(Cc3ccc(O)cc3)CC2)c1)c1ccc2ccccc2c1.O=C(O)C(F)(F)F	100	78	20
O=C(Nc1cccc(N2CCC(NCCCc3ccncc3)CC2)c1)c1cccc(C(F)(F)F)c1	96	50	11
Fc1ccc2[nH]cc(CCNCc3ccc(-c4cccc(-c5nc6ccccc6[nH]5)c4)cc3)c2c1.O=C(O)C(F)(F)F	100	99	69
CCCc1cc(NC2CCN(C)CC2)nc(Nc2cccc(OC)c2)n1	100	28	31
